An excerpt weighted towards active compounds, which were near 21% of everything screened.
Pf growth 96h = P. falciparum growth inhibition at 96 hour, primary screen for plastid delayed-death inhibitors. AID 504834. P. falciparum luciferase reporter growth, 96 h. 6.9% of 320,000 active. Potency, µM (top dose mostly 28.7 µM), for the others: top-dose activity change, negative = inhibition, most hits filed as inhibitors; further: potency means the concentration at half of the fitted maximal effect; on the % scale 0 is the no-effect control and ±100 the full control effect
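P. falciparum expressing integrated firefly luciferase, in erythrocytes at 2% hematocrit, 0.05% parasitemia, incubated with compounds 96 h at 37 C, 5% CO2. Growth inhibition read as loss of luminescence; two-generation exposure targets delayed-death apicoplast inhibitors.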
AMA1-RON2 inh = AMA1-RON2 (P. falciparum) interaction inhibition; AlphaScreen AMA1-biotinylated RON2 peptide binding; Potency, µM (titrated, usually from 58.2 µM), without a hit: at the top dose activity change, negative = inhibition, hits mostly inhibitors; 0.2% of 360,000 active;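 further: potency means the concentration at half of the fitted maximal effect; 0% = vehicle wells and -100% = peptide control; nearly all actives have a fitted effect of over 45% in size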
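AMA1 (3D7) with his tag at 25 nM final met compounds first, then biotinylated RON2 peptide at 25 nM; detection used donor plus acceptor beads, 10 µg/mL apiece, read by AlphaScreen after 30 min at room temperature.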
HCV inhibitor = HCV inhibition | Huh7.5.1 HCVcc-Cre infection, luciferase reporter, 44 h | Potency, µM (doses to about 41.8 µM), without a hit: at the highest dose activity change, negative = inhibition, hits mostly inhibitors | 3.4% of 340,000 active | AID 651820; further: potency means the concentration at half of the fitted maximal effect; on the % scale 0 is the no-effect control and ±100 the full control effect
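Antiviral activity was scored by luciferase reporter output from cells infected with HCVcc-Cre (~0.5 moi) in presence of compound, 44 h infection period, cells seeded 1,000/well 4 h prior.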
Pf growth 48h = inhibits P. falciparum growth in the first generation, 48 h | P. falciparum luciferase growth in erythrocytes, 48 h | 5.9% of 310,000 active | Potency, µM (highest dose often 28.7 µM), inactives show at the highest dose activity change, negative = inhibition, usual class: inhibitors; further: potency means the concentration at half of the fitted maximal effect; on the % scale 0 is the no-effect control and ±100 the full control effect
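A one-generation exposure of luciferase-tagged malaria parasites in RPMI 1640/Albumax erythrocyte culture, 37 C and 5% CO2. Inhibition is inferred from decreased luminescence after adding detection reagent.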
Shiga toxin inh = inhibitors of Shiga toxin in Vero cells | Vero cells, Shiga toxin protein synthesis inhibition reporter | inhibition, % at 38.7 µM | 9.2% of 290,000 active | AID 2315; in the data active means inhibition mostly above about 28%, no sharp cut-off; inactive means mostly below about 43%; further: 0% is about no effect
Cycloheximide cs = counter-screen hit for Shiga toxin inhibitors, cycloheximide; AID 2314; max response, %; 12% of 300,000 active; cell reporter, cycloheximide protein synthesis inhibition counterscreen; in the data active means max response mostly above about 13%, no sharp cut-off; inactive means mostly below about 14%; further: read at 38.3 µM for the half of the compounds with a filed dose; 0% is about no effect
Active calls of the source: *; i = inactive; ? = inconclusive; . = not tested or not shown; + = active, no number; [ ] = another dose, or the depositor's remark. Unless noted, the call rests on the fitted dose curve; in most records, active means well fitted curve in the direction sought with a large enough effect; inconclusive means small, poorly fitted or top-dose-only effect, or another doubt; inactive means no such curve, though single readings can be large; an effect the other way counts as inactive or inconclusive.

SMILES | Pf growth 96h | AMA1-RON2 inh | HCV inhibitor | Pf growth 48h | Shiga toxin inh | Cycloheximide cs
C=C1C(=O)O[C@H]2[C@H]1[C@H](OC(=O)/C(C)=C\C)C[C@]1(CO1)[C@@H]1[C@H](OC(C)=O)C=C(C)[C@]21O | . | 7.7% | -31.1% | . | . | .
O=C(Nc1nccs1)c1ccc(COc2c(F)c(F)cc(F)c2F)cc1 | 24.6% | 84.4% | ? | ? | 79.5* | 56.1*
CC(=O)N1c2ccc(S(=O)(=O)N3CCC(C(=O)NCc4ccc(Cl)cc4)CC3)cc2CC1C (centres undefined) | -24.4% | 3.4% | ? | 9.28µM* | 10.9 | -6.5
Cc1noc(C)c1NC(=O)Nc1cccc2c1O[C@H](CN(C)C(=O)NC(C)C)[C@@H](C)CN([C@H](C)CO)C2=O | . | 10.8% | 16.4% | . | . | .
COc1ccccc1C(=O)NC(=S)Nc1ccc(NC(=O)c2ccco2)cc1 | 5.22µM* | -14.6% | -20.5% | ? | 23.1 | 8.4
COc1ccc(-c2cc(C(F)(F)F)nc(N3CCN(c4ccc(F)cc4)CC3)n2)cc1OC | . | 3.0% | -9.7% | . | 31.9 | 8.6
Cc1ccc(Nc2nc(-c3sc(NC(=O)c4ccco4)nc3C)cs2)cc1 | ? | 30.0% | ? | 9.28µM* | 35.9 | 19.6*
C[C@H](NC(=O)c1nc[nH]c1C(=O)NCCCCCNC(=O)OC(C)(C)C)c1ccccc1 | 5.22µM* | 104.3% | ? | 10.4µM* | . | .
CC(C)(C)c1ccc(NC(=O)c2cc(C3CCCN(C(=O)CCc4ccccc4)C3)on2)cc1 (centres undefined) | . | -6.6% | . | . | . | .
CCn1nc([N+](=O)[O-])c2c(-c3nc4ccccc4o3)c(N)n(CCCOC)c2c1=O | -0.7% | -9.5% | ? | -12.8% | 2.7 | 6.0
COc1ccc(C2Nc3ccccc3C(=O)N2c2ccc(C)cc2)cc1Cn1nnc2ccccc21 (centres undefined) | ? | 11.8% | 3.9% | 13.1µM* | 53.0* | 50.9*
CCOC(=O)CSc1nc(C)cc(C)c1C#N | . | 6.5% | ? | 18.5% | -12.4 | -1.0
COc1cnc(-c2ccccn2)nc1N(C)C | 2.33µM* | -94.4% | ? | 4.15µM* | 11.1 | -0.5
Cc1ccnn1C(C)C(=O)O (centres undefined) | -5.3% | -13.5% | 0.7% | 1.4% | 9.2 | -2.2
CCOC(=O)Cc1csc(NC(=O)CC(C)(C)C)n1 | 49.6% | i | 5.3% | 0.0% | 122.1* | 31.7*
N=c1n(CCN2CCCCC2)c2ccccc2n1CC(=O)c1cccc([N+](=O)[O-])c1 | ? | -3.1% | ? | 1.85µM* | -17.3 | 1.2
CNc1nc(-c2ccc3c(c2)CCN3C(=O)c2ccccc2F)cs1 | 43.4% | -12.5% | 11.2µM* | ? | 94.5* | 53.6*
Nc1ccccc1C(=O)Nc1nccs1 | -6.3% | -13.0% | 11.8% | 105.3% | 61.7* | 44.7*
O=C1C(=Cc2ccco2)CCCC1=Cc1ccco1 | . | ? | -18.9% | . | . | .
Cc1ccc(S(=O)(=O)Cn2nnnc2C(C(C)C)N2CCN(c3nc4ccccc4s3)CC2)cc1 (centres undefined) | ? | -1.9% | ? | 4.65µM* | 2.2 | 1.1
CC(=O)N1CCn2c3ccc(C)cc3c3cccc1c32 | 49.8% | -8.5% | ? | 59.6% | 47.1* | 23.8*
CCCCC1CCC(C(=O)N(CCC(C)C)c2c(N)n(CCCC)c(=O)[nH]c2=O)CC1 (centres undefined) | . | -4.3% | . | . | . | .
COc1ccc(/C=N/N(CCC(=O)NC(C)(C)C)C2=NS(=O)(=O)c3ccccc32)cc1 | 41.9% | -2.4% | -21.3% | 6.57µM* | 10.7 | -2.0
COc1nccnc1NS(=O)(=O)c1ccc(NS(=O)(=O)c2ccc(NC(C)=O)cc2)cc1 | ? | 0.0% | -2.1% | . | -11.6 | 4.7
CC(c1nc2ccccc2[nH]1)N(C(=O)C1=NNC(=O)CC1)c1ccccc1 (centres undefined) | . | 6.0% | . | . | . | .
SMILES | Pf growth 96h | AMA1-RON2 inh | HCV inhibitor | Pf growth 48h | Shiga toxin inh | Cycloheximide cs
Cc1ccccc1-c1nnc(SCC(=O)N2CCCC2)o1 | -13.6% | -8.0% | -17.4% | 54.8% | 79.6* | 44.4*
C[C@@H]1CN([C@@H](C)CO)C(=O)CCCn2nncc2CO[C@H]1CN(C)S(=O)(=O)c1cccs1 | . | 1.5% | . | . | . | .
COc1ccc(-c2nnc(SCC(C)C)o2)cc1 | 421.8% | 16.4% | 0.1% | 251.5% | 55.4* | 58.4*
CC1(C)OC(=O)C(=NNc2ccccc2[N+](=O)[O-])C(=O)O1 | 15.4% | 0.0% | 4.6% | 2.7% | 45.7 | -0.3
Cc1nnc(SCC(=O)Nc2ccc(N(C)C)cc2)[nH]c1=O | . | . | . | . | 25.5 | 7.0
Cn1c(SCC(=O)Nc2cccnc2Cl)nnc1-c1ccco1 | . | -3.4% | 7.8% | . | . | .
O=C(Cc1ccc(Br)cc1)Nc1cccc(S(=O)(=O)N2CCOCC2)c1 | ? | -0.5% | -6.0% | -22.4% | . | .
O=C(CCl)NCc1cc(-c2ccc(Cl)cc2)no1 | 2.94µM* | -0.7% | 11.2µM* | 2.08µM* | 28.8 | 16.1*
COc1ccc(S(=O)(=O)N(C)C)cc1NC(=O)c1ccc(OCC2CCCO2)cc1 (centres undefined) | . | -1.2% | . | . | . | .
CC(C)C[C@@H](CO)N1CCN(Cc2ccc([N+](=O)[O-])cc2)CCC1=O | 56.5% | -2.0% | -0.8% | -0.6% | 7.1 | -1.4
COc1c(N2CCNC(C)C2)c(F)cc2c(=O)c(C(=O)O)cn(C3CC3)c12 (centres undefined) | 5.36µM* | . | . | ? | . | .
COc1ccc(CCNC(=O)C2CCC(C(C)(C)C)CC2)cc1OC (centres undefined) | ? | 12.2% | -15.0% | ? | -27.0 | -1.2
Cc1cccc(NC(=O)CN(C)C(=O)C2CC2)c1C | 3.8% | 7.9%[11.6 µM] | 18.9% | -0.6% | . | .
COC(=O)CNc1c(-c2ccccc2)nc2ccc(Br)cn12 | 4.7% | 17.0% | -2.4% | . | 50.0* | 42.0*
COCC1CCN(C(=O)c2ccc3oc(CCc4ccccc4)nc3c2)C1 (centres undefined) | . | -1.6% | . | . | . | .
Cc1nc2ccc(NC(=O)c3ccc(C)c(S(=O)(=O)N4CCOCC4)c3)cc2s1 | ? | 11.0% | 10µM* | ? | . | .
COc1ccc(-c2cn[nH]c2-c2ccc(OCc3ccc(F)cc3)cc2O)cc1OC | -6.3% | 41.7% | ? | 10.4µM* | 7.8 | 1.5
CCOC(=O)NC1(NCc2ccccc2)Oc2ccccc2O1 | ? | -6.4% | ? | ? | -0.7 | 15.6*
CCOc1ccc(/C=N/NC(=O)c2csc(C)c2C)c(OCC)c1 | 0.8% | -0.5% | -21.8% | 3.2% | 47.1 | 17.5
CC(C)(C)c1ccc(C(=O)N2CCNCC2)cc1 | . | 0.9% | 6.2% | 18.1% | -7.8 | 10.5
COc1cccc(NC(=O)CN2CCN(c3ccccc3F)CC2)c1 | 11.2% | -3.1% | 3.9% | -8.7% | -6.7 | -2.0
O=P(O)(O)C(O)(Cn1ccnc1)P(=O)(O)O | 2.1% | . | . | 4.7% | -3.9 | -2.6
CC(C)(C)c1ccc(C(=O)NCc2ccccc2)cc1 | 9.28µM* | -0.1% | -9.0% | 142.1% | 52.8* | 25.6*
O=C(CNC(=O)c1ccc(F)cc1)N/N=C/c1cccnc1 | 9.7% | -2.5% | 1.1% | 74.2% | -6.2 | 0.4

Screens from PubChem.
